{"source": "the supplement of paper PMC3898565", "note": "± gives the uncertainty stated by the source.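 Further: viable cell number estimated from Alamar Blue fluorescence read at 560/90, part of a single-dose primary screen of an FDA-approved drug library.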", "data": [{"system": "U87", "test": "cell viability relative to vehicle control; higher = less growth inhibition (less active)", "details": "10 µM; 72 h", "units": {"cell viability": "%"}, "values": [{"compound": "O=c1c(O[C@@H]2O[C@H](CO)[C@H](O)[C@H](O)[C@H]2O)c(-c2ccc(O)c(O)c2)oc2cc(O)cc(O)c12", "cell viability": "106 ± 1.8"}, {"compound": "Nc1nc(N)nc(-c2cc(Cl)ccc2Cl)n1", "cell viability": "95.63 ± 0.69"}, {"compound": "Cn1c(NCCN(CCO)CCCc2ccc([N+](=O)[O-])cc2)cc(=O)n(C)c1=O", "cell viability": "102 ± 3.1"}, {"compound": "Nc1nnc(-c2cccc(Cl)c2Cl)c(N)n1", "cell viability": "102 ± 1.2"}, {"compound": "O=C(O)COCCN1CCN([C@H](c2ccccc2)c2ccc(Cl)cc2)CC1", "cell viability": "101.2 ± 0.57"}, {"compound": "O=C(c1ccccc1)c1ccc2n1CCC2C(=O)O", "note": "(centres undefined) [Ketorolac Tromethamine]", "cell viability": "101.2 ± 0.98"}, {"compound": "C[C@H](N[C@@H](CCc1ccccc1)C(=O)O)C(=O)N1CCC[C@H]1C(=O)O", "cell viability": "98.3 ± 1.7"}, {"compound": "Nc1nc(Cl)nc2c1ncn2[C@@H]1O[C@H](CO)[C@@H](O)[C@H]1O", "cell viability": "90.6 ± 3"}, {"compound": "CC[C@H](C)C(=O)O[C@H]1CCC=C2C=C[C@H](C)[C@H](CC[C@@H]3C[C@@H](O)CC(=O)O3)[C@H]21", "note": "[mevastatin]", "cell viability": "89.1 ± 3.1"}, {"compound": "CCOC(=O)O[C@]1(C(=O)OCCl)CC[C@H]2[C@@H]3CCC4=CC(=O)C=C[C@]4(C)[C@H]3[C@@H](O)C[C@@]21C", "cell viability": "104 ± 1.4"}, {"compound": "COc1cc(C)nc(-n2nc(C)cc2OC)n1", "cell viability": "104 ± 1.9"}, {"compound": "COc1ccc(-c2cc(=O)c3c(OC)c(OC)c(OC)c(OC)c3o2)cc1OC", "note": "[Nobiletin]", "cell viability": "104.9 ± 0.98"}, {"compound": "O=C(NCCN1CCOCC1)c1ccc(Cl)cc1", "note": "[4-Chloro-N-(2-morpholin-4-yl-ethyl)-benzamide]", "cell viability": "80.9 ± 3.8"}, {"compound": "CC[C@]1(O)C[C@@H]2CN(CCc3c([nH]c4ccccc34)[C@@](C(=O)OC)(c3cc4c(cc3OC)N(C)[C@H]3[C@@](O)(C(N)=O)[C@H](O)[C@]5(CC)C=CCN6CC[C@]43[C@@H]65)C2)C1", "cell viability": "24.7 ± 8.7"}]}]}
